{
  "source": "PubChem BioAssay AID488900",
  "about": "(National Center for Advancing Translational Sciences (NCATS), 2010)",
  "experiment": "Secondary Assay for lipid storage modulators: Hela cell LDSA assay for probe SAR",
  "details": "HeLa lipid droplet accumulation, BODIPY 493/503 cytometry, oleate-fed",
  "source_text": "NIH Molecular Libraries Probe Production Centers Network [MLPCN] NIH Chemical Genomics Center [NCGC] MLPCN Grant: 1 R03 MH085686-01 Assay Submitter (PI): Beller, Mathias; Max-Planck-Institut fur Biophysikalische Chemie NCGC Assay Overview: Storing lipids as a reservoir for energy or the anabolism of elementary metabolites is a common feature of probably all cells and is conserved from bacteria to humans. The universal cellular lipid storage organelle is the so-called lipid storage droplet (LD). Although ubiquitous, LDs share a simple structure composed of a hydrophobic core that harbors the storage lipids, which is shielded by a droplet-specific phospholipid monolayer to which proteins are attached. The current model of LD biogenesis involves an incorporation of the lipid core into the membrane leaflets of the endoplasmic reticulum (ER) followed by a subsequent budding-like maturation of a LD, which ultimately pinches off. […]\nNCGC Assay Protocol Summary: The assay was performed with Hela cells, using an oleic acid feeding protocol similar to the S3 assay. […] Fluorescence was detected by excitation of the fluorophores with a 488-nm laser on an Acumen Explorer (TTP Lab Tech). […] Cells were detected using channel 3 (575-640 nm) with 5-um width and 100-um depth filters. The ratio of the number of objects in PMT channel 2 over the number of objects in PMT channel 3 was also calculated. […]",
  "note": "Records with an inconclusive call do not appear. The source made the active and inactive calls. The call rests on the fitted dose curve; in most records, active means well fitted curve in the direction sought with a large enough effect; inconclusive means small, poorly fitted or top-dose-only effect, or effect the other way, or another doubt; inactive means no such curve, though single readings can be large or run the other way.",
  "data": [
    {"compound": "CCC/C=C/C/C=C/C=C/C=N/NN=O", "values": [
      {"measurement": "Potency", "value": "11.2 nM (active)"}
    ]}
  ]
}
